Screening data deposited in PubChem BioAssay by National Center for Advancing Translational Sciences (NCATS).
Tb PGK inh: blocks T. brucei phosphoglycerate kinase. P07378. PGK/GAPDH coupled, Kinase-Glo luminescence, 60 min. Potency, µM (highest dose often 57.5 µM), usual class: inhibitors. actives 0.043% (n = 380,000); also: nearly all actives have a fitted effect of over 60% in size
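Recombinant glycosomal PGK reaction used 1,3-bisphosphoglycerate generated in-well by GAPDH (100nM final) in 100mM TEA pH 7.6, 5mM MgCl2, 0.01% Tween-20. After 60 minutes at room temperature, ATP was read by Kinase-Glo Plus luminescence end-point.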
ELG1 DNA repair: inhibitors of ELG1-dependent DNA repair in HEK293T cells; HEK293T ELG1-luciferase reporter, luminescence, 16 h; DNA damage induced by 5-fluorouridine; Potency, µM (titrated, usually from 46.1 µM), actives largely listed as inhibitors; actives 2.3% (n = 330,000); AID 504467; also: nearly all actives have a fitted effect of over 55% in size
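Overnight (16 hr) co-exposure of 2,000 cells/well to 5-fluorouridine and compound at 37 °C preceded detection. Luciferase was quantified via ONE-Glo luminescence; loss of signal denotes inhibition.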
Rango-impB inh: prevents formation of the Rango-importin beta complex; Q14974; Rango CFP/YFP FRET sensor + importin beta, 45 min; actives 0.031% (n = 340,000); Potency, µM (titrated, usually from 92.2 µM); calls by dose curve; also: nearly all actives have a fitted effect of over 15% in size
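FRET biosensor Rango (snurportin 1 IBB between N-terminal EYFP and C-terminal Cerulean), 50 nM in PBS/1 mM DTT/0.02% Tween-20/0.1% BSA, preincubated 5 min RT with compound; 0.125 microM importin beta added, 45 min RT, CFP/YFP FRET ratio read.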
Rango dissoc inh: inhibitors of RanGTP-induced Rango-importin beta complex dissociation; O95149+P62826; Biochemical FRET Rango-importin beta, RanGTP-induced dissociation; Potency, µM (series often up to 46.1 µM); actives 0.071% (n = 340,000); calls by dose curve; also: nearly all actives have a fitted effect of over 45% in size
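Quantitative HTS using a FRET biosensor: 0.1 uM Rango, 0.25 uM importin beta, 0.6 uM Ran, 2 mM GTP, 0.2 uM RCC1 final, PBS with DTT, Tween-20 and BSA. Post-read taken 45 min after Ran addition.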
Tb PFK inh-1: inhibitors of T. brucei phosphofructokinase; O15648; T. brucei PFK, ADP-Glo luminescence; Potency, µM (doses to about 57.5 µM), hits mostly inhibitors; actives 0.17% (n = 330,000); also: nearly all actives have a fitted effect of over 60% in size
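Compounds were pin-transferred as a titration series up to 57 uM into substrate buffer (0.5 mM F6P, 0.1 mM ATP, pH 8.0), then 1.25 nM PFK was added and reactions ran 45 min before ADP-Glo detection.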
PKM2 act: activators of human pyruvate kinase M2. purified PKM2, Kinase-Glo ATP luminescence, activation; response scale: 0% is enzyme alone, no compound. Potency, µM (highest dose often 57.5 µM), hits mostly activators. actives 0.34% (n = 260,000). AID 1631; also: nearly all actives have a fitted effect of over 55% in size
Target sequence (P14618 whole entry, looked up): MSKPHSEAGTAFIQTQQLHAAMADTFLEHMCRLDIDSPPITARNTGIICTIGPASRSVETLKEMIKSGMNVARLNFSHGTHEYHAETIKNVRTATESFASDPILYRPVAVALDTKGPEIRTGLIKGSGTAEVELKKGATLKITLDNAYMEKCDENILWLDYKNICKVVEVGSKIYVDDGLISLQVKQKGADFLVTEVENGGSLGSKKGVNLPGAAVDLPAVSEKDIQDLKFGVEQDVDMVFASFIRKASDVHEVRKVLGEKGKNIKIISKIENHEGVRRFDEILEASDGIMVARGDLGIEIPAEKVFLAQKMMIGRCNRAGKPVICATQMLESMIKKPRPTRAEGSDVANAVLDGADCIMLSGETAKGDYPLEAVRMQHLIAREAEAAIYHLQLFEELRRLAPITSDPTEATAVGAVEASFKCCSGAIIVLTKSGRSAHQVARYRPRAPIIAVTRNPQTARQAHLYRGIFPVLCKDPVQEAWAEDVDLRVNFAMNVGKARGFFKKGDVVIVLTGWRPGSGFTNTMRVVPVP
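Purified hPK-M2 (>95%) run at intermediate activity with 0.1 mM ADP and 0.5 mM PEP in 50 mM imidazole pH 7.2, KCl, MgCl2; 1 h room temperature. ATP formed read by Kinase-Glo luminescence; normalized to uninhibited and no-enzyme controls.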
Tb PFK KinaseGlo: inhibits T. brucei PFK measured by ATP depletion; shares compounds with Tb PFK inh-1; Tb PFK enzyme, ATP depletion, Kinase-Glo Plus luminescence; actives 47% (n = 1,100); Potency, µM (titrated, usually from 57.5 µM); calls by dose curve; also: nearly all actives have a fitted effect of over 60% in size
Tb PFK inh-2: validation of T. brucei phosphofructokinase inhibitors | shares compounds with Tb PFK inh-1 | Potency, µM (series often up to 57.5 µM), usual class: inhibitors | purified T. brucei PFK, ADP-Glo luminescence, 45 min | actives 41% (n = 1,100); also: nearly all actives have a fitted effect of over 60% in size
Hits are given with their value; n = inactive; u = inconclusive; x = no result shown; [ ] = another dose, or the depositor's remark. Most compounds without a hit are left out; they make up all but 2.4% or so of the library. Unless noted, calls follow the shape of the dose curve; as a rule, active = well fitted curve in the direction sought with a large enough effect; inconclusive = small, poorly fitted or top-dose-only effect, or another doubt; inactive = no such curve, though single readings can be large; an effect the other way counts as inactive or inconclusive.

SMILES	Tb PGK inh	ELG1 DNA repair	Rango-impB inh	Rango dissoc inh	Tb PFK inh-1	PKM2 act	Tb PFK KinaseGlo	Tb PFK inh-2
O=c1c2ccccc2sn1-c1nccs1	n	n	n	n	8.49µM	n	u	u
O=c1[nH]sc2ccccc12	n	n	n	n	19µM	n	21µM	27µM
CN(c1ccc(O)cc1)c1ccc([N+](=O)[O-])c2nonc12	n	x	x	x	x	x	x	x
CC(=O)N(C1=C(Cl)C(=O)c2ccccc2C1=O)C1CCCCC1	n	16µM	n	n	0.67µM	3.5µM	0.38µM	0.38µM
COc1ccc(C(C)=O)cc1Cc1c(O)[nH]c(=S)[nH]c1=O	n	n	n	n	n	x	x	x
Cc1ccccc1CN1C(=O)CN=C(c2ccccc2)c2cc(Cl)ccc21	n	x	x	x	x	x	x	x
CCN(CC)c1ccc(/C=C2\C(=O)N(c3nnc(C)c(=O)[nH]3)N=C2C)cc1	n	u	n	n	u	n	u	13µM
C=CCNc1nnc(Sc2ncccc2[N+](=O)[O-])s1	n	u	n	n	n	n	x	x
Cc1cccc(NP2(=O)NCCCN2)c1	n	x	n	n	x	x	x	x
CC1=NN(c2ccccc2)C(=O)/C1=C/c1c(O)[nH]c(=S)[nH]c1=O	n	n	n	n	u	n	x	x
Cc1nc(SCc2ccc(Cl)c(Cl)c2)n[nH]1	n	u	n	n	21.3µM	n	12µM	u
C=CCN1C(=O)NC(=O)/C(=C/c2ccoc2)C1=O	u	n	u	u	n	n	x	x
CCOC(=O)N1CCN(C(=O)c2ccc3c(=O)n(CCC4=CCCCC4)c(=S)[nH]c3c2)CC1	n	u	n	n	n	n	x	x
CC(N)C(=O)OC(C)(C)Cc1ccc(Cl)cc1 (stereo not drawn)	n	n	n	n	n	x	x	x
CC[C@]1(C(=O)OC)[C@H]2C(=O)N(Cc3ccccc3)C(=O)[C@H]2[C@H]2CN=C(SCc3ccc(C(=O)OC)cc3)N21	n	u	n	n	n	x	x	x
S=C1CCSc2ccc(Cl)cc2N1	n	n	n	n	u	n	u	u
COc1ccc(OC)c(/C=N/OC(=O)Nc2ccc(Cl)cc2)c1	n	n	n	n	n	n	x	x
COc1ccc(F)cc1CN1CCN(C(=O)CCC(=O)Nc2nnc(CC(C)C)s2)CC1	n	n	u	u	n	n[0.46 µM]	x	x
Cc1ccc(-n2c(/C=C\c3ccc(F)c(F)c3)nc3ccccc3c2=O)c(C)c1	n	x	x	x	x	x	x	x
O=C(Cc1ccccc1)NC(Cc1ccc(Cl)cc1)C(=O)O (stereo not drawn)	n	n	n	n	n	n	x	x
O=C(Nc1cccc(Cl)c1)c1cccc(N2C(=O)C3CC=CCC3C2=O)c1 (stereo not drawn)	n	n	n	n	27µM	n	6µM	13µM
O=S1(=O)CCOC(CO)CN1Cc1ccc(Cl)c(Cl)c1 (stereo not drawn)	n	n	n	n	u	x	u	u
N#CCSc1nnc(-c2ccc3c(c2)OCO3)o1	n	u	n	n	n	n	x	x
Cc1ccc(Cn2cc(C=O)c3ccccc32)cc1	n	u	u	n	n	x	x	x
CCN(CC)C(=O)c1ccc(NC(=O)COc2ccc([N+](=O)[O-])cc2Cl)cc1	n	n	n	n	n	n	x	x
SMILES	Tb PGK inh	ELG1 DNA repair	Rango-impB inh	Rango dissoc inh	Tb PFK inh-1	PKM2 act	Tb PFK KinaseGlo	Tb PFK inh-2
Cc1ccc(-c2nc(CN3C(=O)CN=C(c4ccccc4)c4ccccc43)c(C)o2)cc1	n	x	x	x	x	x	x	x
CN(C)c1ccc(C(=S)N2CCN(c3ccc([N+](=O)[O-])cc3)CC2)cc1	n	n	n	n	12µM	n	8.5µM	13µM
N#Cc1cc2c(nc1SCC(=O)Nc1cc(Cl)cc(Cl)c1)C1CCN2CC1	n	n	n	n	n	n	x	x
O=C(COC(=O)Cc1ccccc1)Nc1ncc(Cl)cc1Cl	n	n	n	n	n	n	x	x
CCNc1nc(NCC)n2c(SCC(=O)Nc3ccc(CC)cc3)nnc2n1	n	n	n	n	21µM	x	17µM	17µM
O=C(Cc1ccccc1)N1CCN(Cc2ccc([N+](=O)[O-])cc2)CC1	n	n	n	n	n	n	x	x
CC(=O)Nc1ccc(C2CN(C)CC2C(=O)c2ccc(Cl)cc2)cc1 (stereo not drawn)	n	n	n	n	n	n	x	x
COc1cc(O)c2c(=O)c3c(O)ccc(O)c3oc2c1	n	u	n	n	u	x	u	u
Cc1ccc(-n2sc3ccccc3c2=O)cc1S(=O)(=O)N1CCCCC1	n	n	n	n	13.5µM	u	u	6.75µM
CCOc1ccc(CN(CCc2ccc3c(c2)OCO3)Cc2cccc(Br)c2)cc1	n	x	x	x	x	x	x	x
O=C1c2ccccc2-c2cc3ccccc3cc21	n	x	u	n	x	x	x	x
N#Cc1c(F)cccc1NCc1cccs1	n	n	n	n	u	n	u	u
O=C(O)c1ccc(-n2cccc2/C=C2/NC(=O)N(c3ccccc3)C2=O)cc1	u	n	n	n	u	n	u	19µM
Cc1ccc(NC(=O)CN2C(=O)CN=C(c3ccccc3)c3ccccc32)cc1Cl	n	x	x	x	x	x	x	x
Cc1ccc(-c2ccc(C3C(C#N)=C(N)Oc4n[nH]c(C)c43)o2)cc1 (stereo not drawn)	n	u	u	u	u	n	u	n
CCCC12CN3CC(C)(CN(C1)C3c1ccccn1)C2=O (stereo not drawn)	n	x	x	x	x	x	x	x
O=C1/C(=C/c2ccccc2Cl)N2CCC1CC2	n	u	n	n	n	n	x	x
CS(=O)(=O)N1CC(C(=O)NC2CC2)Oc2ccc(Cl)cc21 (stereo not drawn)	n	n	n	n	21µM	n	13µM	24µM
CC(=O)Nc1cc([As](=O)(O)O)ccc1O	n	u	u	n	u	n	u	u
Oc1cc2c(cc1O)C1c3ccc(O)c(O)c3OCC1(O)C2 (stereo not drawn)	u	n	n	n	u	n	u	0.849µM
O=C1c2ccccc2-c2c1nc1c([n+]2[O-])CCCC1	n	u	n	n	n	n	x	x
C=CCN1C(=O)NC(=O)/C(=C/c2ccc(N(C)C)c(Br)c2)C1=O	n	n	n	n	n	n	x	x
O=C(/C=C/c1ccc(O)c(O)c1)OC(Cc1ccc(O)c(O)c1)C(=O)O (stereo not drawn)	u	n	u	n	2.7µM	n	3.4µM	u
N#C/C(C(=O)Nc1ccc(Cl)cc1)=C(/S)Nc1ccccc1	n	n	n	n	9.53µM	x	15.1µM	u
